Assay outcomes from PubChem.
These entries were drawn from the full list.
aSyn UTR act: Activators via SNCA 5'UTR binding, MLPCN. actives 7.1% (n = 300,000). activity score, % (tested at 7.5 µM), hits read low. AID 1814. alpha-synuclein 5'UTR reporter, activators screen; in the data active means activity score below about -60%
Active calls of the source: *.

SMILES	aSyn UTR act
Cc1nc(C)c(-c2ccc(SCc3ccccc3F)nn2)s1	-151*
CC1(c2ccncc2)Nc2ccccc2-c2nc3ccccc3n21 (stereo not drawn)	-66*
COc1ccc(Br)cc1CN(C)C(C)C(=O)Nc1cc([N+](=O)[O-])ccc1OC (stereo not drawn)	51
CCC(=O)NC(c1ccccc1)c1nc2ccccc2[nH]1 (stereo not drawn)	-79*
O=C(NCC1CCCO1)c1ccc2nc(N3CCCCC3)sc2c1 (stereo not drawn)	-194*
O=C(NC1CCCCC1)c1ccc2c(c1)OCCO2	-82*
Cc1ccc(-c2nnc(Cc3ccc([N+](=O)[O-])cc3)o2)cc1	-120*
O=C(Cc1cccs1)N/N=C/C=C\c1ccco1	-78*
O=C(N/N=C/c1cc([N+](=O)[O-])ccc1O)c1cccc2cc[nH]c12	68
CCN(CC)c1cc(C)c2cc(NC(=O)c3ccccc3F)ccc2n1	-125*
COc1ccc(C(=O)CNc2cccc(F)c2)cc1	-101*
CN(C(=O)COC(=O)c1nc(Cl)c(Cl)c(Cl)c1Cl)C1CCS(=O)(=O)C1 (stereo not drawn)	-210*
CNc1nnc(-c2ccc(OC)cc2)s1	-75*
Cc1ccc(C(=O)N/C(N)=N/c2nc3ccccc3o2)cc1	-114*
FC(F)(F)c1cc(-c2ccco2)nc(N2CCN(c3ccccc3)CC2)n1	-65*
CCOC(=O)c1cnc2c(-c3cccc(Br)c3)cnn2c1C	-127*
Cc1ccc(C(=O)Nc2ncc3c(Cl)cccc3n2)cc1	65
Cc1ccc(-c2cc(C(=O)Nc3cc(C)ccc3O)no2)cc1	-183*
Cc1nc(N)sc1N=Nc1ccc(F)cc1	-107*
O=C(N=C1c2ccccc2CN1c1ccccc1)c1cccc([N+](=O)[O-])c1	-123*
COc1ccc(CCN2CC(C(=O)N(C)Cc3ccc(C)o3)CCC2=O)cc1 (stereo not drawn)	-87*
Cc1cc(C(=O)CSc2nnnn2C)c(C)n1-c1ccc2c(c1)OCCO2	-125*
NC(=O)c1sc2nc(-c3ccccc3)ccc2c1N	-73*
O=[N+]([O-])c1cc(-c2cnc3ccccc3n2)ccc1Cl	-93*
CCC(=O)n1nc(-c2ccc(OC)cc2)nc1NCc1cccs1	-102*
SMILES	aSyn UTR act
O=C(NCc1ccco1)/C(=C/c1cccc(C(F)(F)F)c1)c1nc2ccccc2[nH]1	-84*
CCOC(=O)c1sc(NC(=O)Nc2ccccc2F)nc1C	70
Cc1ccc(C(=O)NCCn2cc(SCC(=O)Nc3nnc(C)s3)c3ccccc32)cc1	-109*
Cc1cccc(C(=O)Nc2ccc(C(=O)/C=C/c3ccncc3)cc2)c1	-160*
N#Cc1c(C(F)(F)F)cc(-c2ccc(Cl)c(Cl)c2)nc1SCCN1CCOCC1	-64*
COc1cccc(C(=O)/C=C/Nc2cccc(O)c2)c1	-87*
COc1ccc(-c2csc(Nc3ccc(S(N)(=O)=O)cc3)n2)cc1OC	62
CCOC(=O)N/N=C/c1cn(Cc2ccc(Cl)cc2)c2ccccc12	70
CCOC(=O)c1c(C)[nH]c(C(=O)N/N=C\c2ccccc2O)c1C	87
O=C(Nc1ccc2c(c1)OCO2)C(=O)c1c[nH]c2ccccc12	-72*
O=C(N/N=C/C(Br)=C/c1ccccc1)c1cccs1	-366*
O=C(COC(=O)c1ccccc1Cc1ccccc1)Nc1ccc(SC(F)F)cc1	-109*
COc1ccc2c(c1)C(=NN)c1cc(OC)ccc1-2	-65*
Cc1[nH]n(-c2ccccc2)c(=O)c1N=Nc1ccccc1	-182*
CCS(=O)(=O)Nc1ccc(C2=NN(S(C)(=O)=O)C(c3cccs3)C2)cc1 (stereo not drawn)	-101*
CCCN(CCC)S(=O)(=O)c1ccc(C(=O)Nc2nnc(-c3cccc(OC)c3)o2)cc1	70
FC(F)Sc1ccc(NC(=S)NC2CCCC2)cc1	-105*
CCOC(=O)CSc1nc2ccc(C)cc2cc1C#N	-172*
CCCN1C=CC(=C2C(=O)c3ccccc3C2=O)C=C1	132
Clc1cccc(Cl)c1CSc1cc2c(nn1)-c1ccccc1CC2	-83*
COc1ccc2oc(C(=O)N3CCCc4ccccc43)c(C)c2c1	-91*
CSc1nc(N)n2nc(-c3ccccc3)cc2n1	-119*
Cc1ccc2nc(N(CCN(C)C)C(=O)c3cc(Cl)sc3Cl)sc2c1	-133*
C=CCn1c(SCc2c(C)noc2C)nc2ccccc2c1=O	80
Oc1ccccc1C1CC(c2cccs2)=NC(c2ccc(Cl)cc2)N1 (stereo not drawn)	-94*
SMILES	aSyn UTR act
Cc1c(C(=O)Nc2nnc(C(F)(F)F)s2)oc2ccccc12	-236*
Cc1c(C(=O)OCC(=O)N2C(C)CCCC2C)oc2ccccc12 (stereo not drawn)	-118*
CCOC(=O)c1cnn(-c2ncnc3c2cnn3C)c1N	-94*
O=C(COc1ccc2c3c(c(=O)oc2c1)CCC3)N1CCCCC1	-82*
CCC(=O)N/C(N)=N/c1nc(C)c2cc(OC)ccc2n1	-107*
O=C(NC(=O)c1ccc(Cl)cc1)OC1CCCCC1	-91*
CCCOc1ccc(-c2nnc(N)s2)cc1	-136*
CC1CCCCN1CCNC(=O)c1ccc2c(=O)n(CCc3ccccc3)c(=O)[nH]c2c1 (stereo not drawn)	-79*
CC(C)COc1ccc(C(=O)Nc2ccc(NC(=O)c3ccco3)c(Cl)c2)cc1	-149*
CC1CCN(C(=O)CSc2nnc(-c3cccs3)o2)CC1	-79*
